# High-throughput results from PubChem.
# A selection: hits, their analogues and other compounds. The true share with any hit is near 13%.
# HCV inh: blocks hepatitis C virus | 340,000 tested, 3.4% active | Potency, µM (doses to about 41.8 µM), most hits filed as inhibitors | Huh7.5.1 HCVcc-Cre infection, luciferase reporter, 44 h | AID 651820
#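 Luciferase read-out (15 sec integration) after a 15 min room-temperature substrate step quantifies HCVcc-Cre infection. Cells, 1,000 per well, had compound added 4 h post-plating, then virus at ~0.5 moi, and were cultured 44 h.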
# HCMV antiviral: inhibitors of human cytomegalovirus; HFF cells, HCMV-luciferase reporter, 72 h; stronger effect = lower value; activity change, negative = inhibition, % at 57.5 µM; 410,000 tested, 4.5% active; in the data active means activity change below about -60%; inconclusive means no clear call, values can overlap the other calls; inactive means above about -39%
#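 Two-dose cell screen: HFF monolayers treated with compounds and infected with luciferase-expressing HCMV at 1 PFU/cell, 72 h at 37C, then lysed for luciferase measurement.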
# Pf growth 48h: P. falciparum growth inhibition at 48 hours (one generation); 310,000 tested, 5.9% active; Potency, µM (doses to about 28.7 µM), most hits filed as inhibitors; AID 504832; P. falciparum luciferase growth in erythrocytes, 48 h
#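 Compounds are pin-transferred into medium, infected erythrocytes (2% hematocrit, 0.1% parasitemia final) are added, and plates sit one parasite generation at 37 C in 5% CO2. Detection reagent is then added and luminescence measured.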
# Pf growth 96h: P. falciparum growth inhibition at 96 hours; Potency, µM (titrated, usually from 28.7 µM), hits mostly inhibitors; 320,000 tested, 6.9% active; P. falciparum luciferase reporter growth, 96 h; AID 504834
#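 P. falciparum expressing integrated firefly luciferase grown in erythrocytes (2% hematocrit, 0.05% parasitemia final) with compounds for 96 hours at 37 C, 5% CO2. Growth inhibition read as loss of luminescence after adding luciferase detection reagent.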
# A number is an active result; – = inactive; ? = inconclusive; · = no result given; [ ] = another dose, or the depositor's remark. Unless noted, the call rests on the fitted dose curve; in most records, active means well fitted inhibition curve with a large enough effect; inconclusive means small, poorly fitted or top-dose-only effect, or another doubt; inactive means no such curve, though single readings can be large or run the other way.
SMILES,HCV inh,HCMV antiviral,Pf growth 48h,Pf growth 96h
Cc1cccc(N2CCN(C(=O)c3nn(C)c4c3CS(=O)(=O)c3ccccc3-4)CC2C)c1 (centres undefined),?,–,–,–
CCCCC/C=C\C[C@H](O)/C=C/c1cccc(C[C@H](O)CCCCO)n1,–[8.37 µM],–,13µM,?
O=C(/C=C/c1cc([N+](=O)[O-])ccc1OC(F)F)Nc1cccc(OC(F)F)c1,?,–,?,8.3µM
Oc1ccc(/C=N/Nc2nc(-c3ccc(Cl)cc3)cc(C(F)(F)F)n2)cc1,13µM,-77,?,?
CCCCC(=O)NC(=S)Nc1cccc(Cl)c1N1CCCCC1,–,–,?,?
COc1ccc(C2C(C(=O)Nc3cccnc3)=C(C)Nc3nc(SCc4ccccc4)nn32)cc1 (centres undefined),·,–,·,·
CCN1CCN(c2c(Cl)cccc2NC(=O)c2ccc([N+](=O)[O-])o2)CC1,·,-97,·,·
CCOC(=O)c1c[nH]c2c(C)cc(C)cc2c1=O,–,–,5.2µM,–
CCCc1cc2c(=O)c(-c3ccc4c(c3)OCCO4)coc2cc1OS(C)(=O)=O,10µM,-60,–,?
COc1ccc(N(C)S(=O)(=O)c2cccc(C(=O)NCC3CCCO3)c2)cc1 (centres undefined),–,?,·,?
c1ccc(-c2csc3ncn4nnnc4c23)cc1,–,-100,–,·
CC(C)Cn1cnc2c(c(-c3ccccc3)c(-c3ccccc3)n2Cc2ccco2)c1=N,11.2µM,–,·,2.08µM
O=C1N[C@@H](Cc2ccccc2)C(=O)N2[C@H]3Nc4ccccc4[C@@]3([C@]34C[C@H]5C(=O)N[C@@H](Cc6ccccc6)C(=O)N5[C@H]3Nc3ccccc34)C[C@@H]12,–,·,·,·
CCCNC(=O)Cn1nc(-c2ccc(C)cc2)c2cnc3ccc(CC)cc3c21,·,–,·,·
CN(C)S(=O)(=O)c1ccc(Nc2ccc(-c3ccc4c(c3)OCCO4)nn2)cc1,–,–,?,5.9µM
COc1ccc(Cl)cc1-n1nnc(-c2nsc(NC(=O)c3ccccc3Cl)n2)c1C,·,–,·,·
NNc1nnnc2c1sc1nc(N3CCOCC3)c3c(c12)CCCC3,–,·,?,?
Cc1ccc(-c2nc3scc(CCNS(=O)(=O)c4ccc(C)c(C)c4)n3n2)cc1,·,–,·,·
Cc1ccccc1NC(=S)N1CCC(NC(=O)c2ccco2)CC1,–,–,–,3.3µM
CCc1ccccc1N1C(=O)N(C)c2ccccc2S1(=O)=O,·,–,·,·
NS(=O)(=O)c1ccc(CCNc2ncnc3c2c(-c2ccccc2)cn3-c2ccc(F)cc2)cc1,11µM,–,?,?
CCOc1ccc(N(CC)S(=O)(=O)N2CCCC(C(=O)Nc3cc(Cl)ccc3C)C2)cc1 (centres undefined),·,–,·,·
CC1=C(C(=O)Nc2ccccc2)C(c2ccc(O)cc2)N2C(=O)CSC2=N1 (centres undefined),–,–,–,·
CCCCOC(=O)CSc1n[nH]c(=O)[nH]c1=O,–,–,·,13µM
COc1ccc(C2c3c(-c4ccccc4)n[nH]c3C(=O)N2c2ccc(C(=O)O)cc2)cc1 (centres undefined),–,–,?,?
SMILES,HCV inh,HCMV antiviral,Pf growth 48h,Pf growth 96h
O=C(Nc1ccncc1)c1ccc(Cl)c(Cl)c1,–,–,?,2.9µM
c1ccc(-c2cnc(CSc3ncnc4sccc34)o2)cc1,11µM,–,–,–
OCCCNc1nc(-c2ccc(Cl)cc2)nnc1-c1ccccc1,–,–,?,3.7µM
C/C(=N\N=C(N)N)c1ccc(Cl)c(Cl)c1,?,–,4.1µM,?
Cc1ccc2[nH]c(CCN(C)C)c(CN3CCOCC3)c2c1,?,–,13µM,2.3µM
Cc1ccc2c(c1)c1c3n2CCN(C(=O)c2ccc(C(F)(F)F)cc2)C3CCC1 (centres undefined),·,–,·,·
COc1cc(CNc2cccc3c2S(=O)(=O)N([C@H](C)c2ccccc2)C[C@@H](COCc2ccccc2)O3)cc(OC)c1OC,·,–,·,·
O=C(Nc1ccc(S(=O)(=O)N2CCCCC2)cc1)C1CCCCC1,–,–,?,?
CC(=O)Nc1ccc(NC(=O)CCCN2C(=O)C(c3ccccc3)Oc3cccnc32)cc1 (centres undefined),·,–,·,·
CC(Oc1ccc(Br)cc1)C(=O)Nc1nc(-c2ccccn2)cs1 (centres undefined),11µM,-88,7.4µM,3.7µM
COCCCNC(=O)c1c(NC(=O)Cc2coc3c(C)c(C)ccc23)sc2c1CCCC2,·,–,·,·
